Test results reported in PubChem BioAssay (EPA / NIEHS).
Inconclusive results are not listed. Calls of active or inactive are those of the source. Rule for the calls, unless noted: active = hit-call score of the fitted dose curve at least 0.9, where 1 is the maximum; inactive = score below 0.9.

How the values were obtained:
[1] = read-out: succinate dehydrogenase complex iron sulfur subunit B (SDHB), SDHB (gene 6390); assay: LTEA_HepaRG_SDHB: Life Technologies and Expression Analysis (LTEA) Assay for succinate dehydrogenase complex iron sulfur subunit B (SDHB) using HepaRG (AID 2283528); details: mRNA level, 48 h; actives raise or lower the signal
Outline: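 HepaRG, 48 h exposure, 8-pt half-log series from 100 uM in 0.5% DMSO, duplicates. Readout: SDHB mRNA by Fluidigm qRT-PCR vs housekeeping genes; bidirectional fit relative to DMSO.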

[2] = read-out: Signal transducer and activator of transcription 3 (Homo sapiens) (UniProt P40763); assay: LTEA_HepaRG_STAT3: Life Technologies and Expression Analysis (LTEA) Assay for Signal transducer and activator of transcription (STAT3) using HepaRG (AID 2283529); details: mRNA level, 48 h; actives raise or lower the signal
Outline: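 HepaRG, 48 h exposure, 8-pt half-log series (top 100 uM), 0.5% DMSO vehicle, duplicates. Readout: STAT3 transcript by Fluidigm qRT-PCR, housekeeping-normalized; bidirectional fit vs DMSO baseline.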

[3] = read-out: solute carrier (SLCO1B1), SLCO1B1 (gene 10599); assay: LTEA_HepaRG_SLCO1B1: Life Technologies and Expression Analysis (LTEA) Assay for solute carrier (SLCO1B1) using HepaRG (AID 2283530); details: mRNA level, 48 h; actives raise or lower the signal
Outline: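 Gain or loss of SLCO1B1 mRNA is fitted against the 0.5% DMSO vehicle in human HepaRG liver cells treated 48 h at up to 100 uM in half-log steps. Expression comes from qRT-PCR normalized to endogenous controls.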

[4] = read-out: sulfotransferase 2A1 (SULT2A1), SULT2A1 (gene 6822); assay: LTEA_HepaRG_SULT2A1: Life Technologies and Expression Analysis (LTEA) Assay for sulfotransferase 2A1 (SULT2A1) using HepaRG (AID 2283531); details: mRNA level, 48 h; actives raise or lower the signal
Outline: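 Cells were plated and cultured 48 h, switched to serum-free induction medium, then dosed in duplicate for 48 h (8 concentrations, max 100 uM). RNA was isolated and SULT2A1 expression measured by qRT-PCR; gain or loss of signal fitted relative to DMSO.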

[5] = read-out: Transforming Growth Factor (TGFA), TGFA (gene 7039); assay: LTEA_HepaRG_TGFA: Life Technologies and Expression Analysis (LTEA) Assay for Transforming Growth Factor (TGFA) using HepaRG (AID 2283532); details: mRNA level, 48 h; actives raise or lower the signal
Outline: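 qRT-PCR read-out of TGFA transcript, normalized to three housekeeping genes, fitted bidirectionally against 0.5% DMSO baseline. Human HepaRG cultures received chemicals for 48 h at eight half-log concentrations, top 100 uM.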

[6] = read-out: Transforming Growth Factor (TGFB1), TGFB1 (gene 7040); assay: LTEA_HepaRG_TGFB1: Life Technologies and Expression Analysis (LTEA) Assay for Transforming Growth Factor (TGFB1) Transporter using HepaRG (AID 2283533); details: mRNA level, 48 h; actives raise or lower the signal
Outline: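 Expression change of TGFB1 in human HepaRG cells is measured after a 48 h chemical exposure, up to 100 uM in 0.5% DMSO vehicle. Curves are fitted in both directions relative to the DMSO baseline.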

[7] = read-out: TIMP1, TIMP1 (gene 7076); assay: LTEA_HepaRG_TIMP1: Life Technologies and Expression Analysis (LTEA) Assay for TIMP1 using HepaRG (AID 2283534); details: mRNA level, 48 h; actives raise or lower the signal
Outline: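 We dosed human liver HepaRG cultures for 48 hours with up to 100 uM test chemical and measured TIMP1 expression by qRT-PCR. Activity in either direction is fitted relative to the 0.5% DMSO vehicle.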

[8] = read-out: Tumor necrosis factor receptor 1 (TNFRSF1A), TNFRSF1A (gene 7132); assay: LTEA_HepaRG_TNFRSF1A: Life Technologies and Expression Analysis (LTEA) Assay for Tumor necrosis factor receptor 1 (TNFRSF1A) using HepaRG (AID 2283535); details: mRNA level, 48 h; actives raise or lower the signal
Outline: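 Expression of TNFRSF1A in human HepaRG liver cells was measured by qRT-PCR 48 h after chemical dosing (maximum 100 uM). Bidirectional curve fitting used 0.5% DMSO as baseline.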

[9] = read-out: Thyroid Hormone Responsive (THRSP), THRSP (gene 7069); assay: LTEA_HepaRG_THRSP: Life Technologies and Expression Analysis (LTEA) Assay for Thyroid Hormone Responsive (THRSP) using HepaRG (AID 2283536); details: mRNA level, 48 h; actives raise or lower the signal
Outline: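 qRT-PCR read-out (Fluidigm TaqMan), housekeeping-normalized (ACTB/GAPDH/POLR2A). HepaRG, 48 h chemical exposure, 8-pt half-log series from 100 uM in 0.5% DMSO, duplicates. Bidirectional curve fit vs 0.5% DMSO baseline.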

[10] = read-out: Cellular tumor antigen p53 (Homo sapiens) (UniProt P04637); assay: LTEA_HepaRG_TP53: Life Technologies and Expression Analysis (LTEA) Assay for Tumor Protein P53 (TP53) using HepaRG (AID 2283537); details: mRNA level, 48 h; actives raise or lower the signal
Outline: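 HepaRG, 48 h exposure, top 100 uM, half-log 8-point, 0.5% DMSO vehicle, duplicates. Read: TP53 mRNA by TaqMan qRT-PCR, normalised to ACTB/GAPDH/POLR2A; bidirectional fit vs DMSO.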

[11] = read-out: UDP glucuronosyltransferase (UGT1A1), UGT1A1 (gene 54658); assay: LTEA_HepaRG_UGT1A1: Life Technologies and Expression Analysis (LTEA) Assay for UDP glucuronosyltransferase (UGT1A1) using HepaRG (AID 2283538); details: mRNA level, 48 h; actives raise or lower the signal
Outline: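 mRNA induction or loss of UGT1A1, by TaqMan qRT-PCR, in duplicate HepaRG wells after 48 h exposure to half-log dilutions topping at 100 uM; DMSO (0.5%) served as baseline.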

[12] = read-out: X-box binding protein 1 (XBP1), XBP1 (gene 7494); assay: LTEA_HepaRG_XBP1: Life Technologies and Expression Analysis (LTEA) Assay for X-box binding protein 1 (XBP1) using HepaRG (AID 2283540); details: mRNA level, 48 h; actives raise or lower the signal
Outline: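 Human HepaRG monolayers receive test chemical for 48 h across an eight-point half-log series starting at 100 uM. XBP1 mRNA gain or loss is scored against DMSO by qRT-PCR.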

[13] = LTEA_HepaRG_LDH_cytotoxicity: Cytotoxicity Assessment in the Life Technologies and Expression Analysis (LTEA) Assay (AID 2283563; active = hit-call score of the fitted dose curve at least 0.9, where 1 is the maximum;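 for AC50: LDH activity released into spent culture medium as a marker of cell death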)
Outline: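 Human HepaRG hepatic cells are treated with test chemicals for 48 h at up to 100 uM in 0.5% DMSO. Cytotoxicity is scored from medium LDH against the vehicle control.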

[14] = TOX21_p53_BLA_p2_viability: Viability Assessment in the Tox21 HCT-116 p53 Agonism Beta-lactamase Assay, Phase 2 (AID 2283591; active = hit-call score of the fitted dose curve at least 0.9, where 1 is the maximum;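 note: compound exposure lasted 16 h at 37 °C; actives lower the ATP signal meaning cytotoxicity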)
Outline: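 HCT116 p53-bla cells, 4000/well, dosed after 5 h plating (217-fold dilution of DMSO stocks) and incubated 16 h at 37C. Viability taken as cellular ATP by CellTiter-Glo luminescence after 30 min RT; signal loss marks cytotoxicity.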

[15] = target: Cellular tumor antigen p53 (Homo sapiens) (UniProt P04637); assay: TOX21_p53_BLA_p2_ratio: Tox21 HCT-116 p53 Agonism Beta-lactamase Assay, Ratio, Phase 2 (AID 2283592; active = hit-call score of the fitted dose curve at least 0.9, where 1 is the maximum)
Outline: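 Cleaved-to-uncleaved substrate ratio (460 vs 530 nm) measured in HCT116 cells with an inducible beta-lactamase reporter linked to p53 activity. Compounds incubated 16 h at 37C before 2 h room-temperature CCF4-AM loading.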

[16] = TOX21_p53_BLA_p3_viability: Viability Assessment in the Tox21 HCT-116 p53 Agonism Beta-lactamase Assay, Phase 3 (AID 2283593; active = hit-call score of the fitted dose curve at least 0.9, where 1 is the maximum;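 note: cells exposed to compound for 16 h before reading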)
Outline: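 HCT116 cells, 4000/well, dosed 5 h after plating by pin transfer (217-fold dilution from DMSO stock) and incubated 16 h at 37C, 5% CO2. Viability read as ATP luminescence with CellTiter-Glo after 30 min at room temperature.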

[17] = target: Cellular tumor antigen p53 (Homo sapiens) (UniProt P04637); assay: TOX21_p53_BLA_p3_ratio: Tox21 HCT-116 p53 Agonism Beta-lactamase Assay, Ratio, Phase 3 (AID 2283596; active = hit-call score of the fitted dose curve at least 0.9, where 1 is the maximum)
Outline: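 Cells were seeded at 4000/well, rested 5 h at 37C, then dosed with DMSO compound solutions (217-fold dilution) for 16 h. CCF4-AM substrate was loaded for 2 h at room temperature, and the 460/530 nm emission ratio was fitted for gain of signal versus DMSO.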

[18] = TOX21_p53_BLA_p4_viability: Viability Assessment in the Tox21 HCT-116 p53 Agonism Beta-lactamase Assay, Phase 4 (AID 2283597; active = hit-call score of the fitted dose curve at least 0.9, where 1 is the maximum;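 note: hits lower the luminescence signal meaning cytotoxicity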)
Outline: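 Viability is taken as cellular ATP: after 16 h compound exposure of HCT116 cells and a 2 h room-temperature CCF4-AM substrate step, CellTiter-Glo reagent is added and luminescence is measured 30 min later.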

[19] = read-out: UDP glucuronosyltransferase (UGT1A6), UGT1A6 (gene 54578); assay: LTEA_HepaRG_UGT1A6: Life Technologies and Expression Analysis (LTEA) Assay for UDP glucuronosyltransferase (UGT1A6) using HepaRG (AID 2283539); details: mRNA level, 48 h; actives raise or lower the signal
Outline: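 Endpoint is UGT1A6 transcript induction or loss in a human liver cell line, quantified by TaqMan qRT-PCR 48 h after dosing. Concentrations ran from 100 uM downward in half-log steps in 0.5% DMSO; activity was fitted in both directions versus vehicle.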

[20] = ATG_XTT_Cytotoxicity: Cytotoxicity Assessment in the Attagene TRANS-FACTORIAL HepG2 Assay (AID 2283584; active = hit-call score of the fitted dose curve at least 0.9, where 1 is the maximum)
Outline: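 Transfect HepG2 with GAL4-UAS reporter units, dose compound, incubate 24 h, then measure viable cell number by XTT. Fit concentration response against DMSO baseline.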

Measured: AC50

Sequence of Signal transducer and activator of transcription 3 (Homo sapiens) (P40763 whole entry, looked up): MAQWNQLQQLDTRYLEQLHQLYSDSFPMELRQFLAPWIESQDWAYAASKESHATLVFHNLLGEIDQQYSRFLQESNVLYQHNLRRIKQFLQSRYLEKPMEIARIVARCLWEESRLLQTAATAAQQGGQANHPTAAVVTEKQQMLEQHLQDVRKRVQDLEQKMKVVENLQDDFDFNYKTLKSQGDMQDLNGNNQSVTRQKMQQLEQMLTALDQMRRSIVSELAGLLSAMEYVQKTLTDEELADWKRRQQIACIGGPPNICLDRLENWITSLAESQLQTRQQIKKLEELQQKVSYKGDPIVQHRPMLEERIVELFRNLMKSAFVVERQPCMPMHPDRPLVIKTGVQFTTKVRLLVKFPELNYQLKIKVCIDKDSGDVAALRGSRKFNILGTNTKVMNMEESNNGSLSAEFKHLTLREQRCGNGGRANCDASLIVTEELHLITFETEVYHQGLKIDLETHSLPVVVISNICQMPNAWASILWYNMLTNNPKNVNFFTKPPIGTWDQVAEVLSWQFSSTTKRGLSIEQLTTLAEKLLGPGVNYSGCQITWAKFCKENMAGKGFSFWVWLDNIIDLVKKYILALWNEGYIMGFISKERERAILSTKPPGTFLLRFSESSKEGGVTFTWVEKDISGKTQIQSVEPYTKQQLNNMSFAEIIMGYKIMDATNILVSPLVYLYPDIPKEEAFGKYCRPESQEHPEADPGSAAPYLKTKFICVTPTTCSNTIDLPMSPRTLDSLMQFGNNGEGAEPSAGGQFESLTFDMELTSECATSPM
Sequence of Cellular tumor antigen p53 (Homo sapiens) (P04637 whole entry, looked up): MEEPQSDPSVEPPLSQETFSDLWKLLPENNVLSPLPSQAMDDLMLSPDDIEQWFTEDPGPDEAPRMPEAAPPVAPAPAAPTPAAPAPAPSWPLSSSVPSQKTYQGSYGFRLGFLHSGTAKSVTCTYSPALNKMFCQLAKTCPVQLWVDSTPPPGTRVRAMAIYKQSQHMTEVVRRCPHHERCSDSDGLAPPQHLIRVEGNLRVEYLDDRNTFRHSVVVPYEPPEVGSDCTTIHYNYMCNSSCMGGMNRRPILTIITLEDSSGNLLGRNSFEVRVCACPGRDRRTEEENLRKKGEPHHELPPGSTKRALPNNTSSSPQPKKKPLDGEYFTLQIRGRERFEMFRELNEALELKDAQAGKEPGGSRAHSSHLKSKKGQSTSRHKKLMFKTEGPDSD

CCOC(=O)C(C)(C)Oc1ccc(Cl)cc1
active: [11] 15.8 µM
not listed: [19] | [20]
inactive: all other assays above

CCc1c(C(=O)NN2CCCCC2)nn(-c2ccc(Cl)cc2Cl)c1-c1ccc(Br)cc1
active: [3] 36.9 µM | [4] 37.4 µM | [5] 55.3 µM | [6] 13.2 µM | [7] 86.5 µM | [10] 29.8 µM | [11] 58.1 µM | [13] 61.6 µM | [14] 5.6 µM | [16] 9.14 µM | [18] 2.1 µM
inactive: [1] | [2] | [8] | [9] | [15] | [17]

Nc1ccc(S(=O)(=O)c2ccc(N)cc2)cc1
active: [2] 0.767 µM
not listed: [11]
inactive: all other assays above

Cc1ccc(C)c(O)c1C
not listed: [12] | [14] | [19] | [20]
inactive: all other assays above

CC(=O)C(C)=CC1C(C)=CCCC1(C)C (configuration not stated)
not listed: [11]
inactive: all other assays above

NCC1(Cc2noc(=O)[nH]2)CCCCC1
not listed: [14] | [17] | [19] | [20]
inactive: all other assays above

CC=Cc1ccc(O)c(OC)c1
not listed: [11] | [12] | [16]
inactive: all other assays above
